Several values for one entry are separate records, joined by “and”; a condition that tells them apart may be missing. Equal values may be shown once. Activity calls are given as the source filed them.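 How the source made its calls, unless noted: active means compound that reduces growth-factor-driven endothelial tube area in a mixed cell culture, no cutoff stated; inactive means the rest.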

From PubChem BioAssay come the findings set out here.

A short description of experiment [1]: Wnt pathway potentiators raising nuclear beta-catenin – imaging, WNT3A-conditioned medium, mouse C2C12, NPC library, primary screen (AID 1117326; in the data active means nuclear beta-catenin stimulation mostly above about 4.2%, no sharp cut-off; inactive means mostly below about 10%). As to conditions: stronger effect = higher value.
Experiment [2] is described as follows: stimulators of insulin release from INS-1E, primary screen, cell-based, 5 mM glucose, NPC library (AID 1117329;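 active means compound raises insulin release from rat beta cells at 5 mM glucose, no numeric limit stated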). Particulars: rat INS-1E insulin secretion, at 10 µM, stronger effect = higher value.
Experiment [3] is described as follows: growth inhibition of GSK3B-pretreated HCT116 cells – cell-based, CellTiter-Glo, 0.2 to 20 µM (AID 1117336;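 active means compounds lowering colon cancer cell viability after pretreatment blocking the GSK3B kinase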). Particulars: HCT116 viability after GSK3B inhibitor, at 20 µM, stronger effect = higher value.
Experiment [4] can be described thus: inhibition of endothelial tube formation, primary screen, imaging, VEGF stimulated, CD31 staining, tube area, NPC library (AID 1117340). As to conditions: VEGF-stimulated ADSC/ECFC co-culture, at 10 µM, stronger effect = higher value.
Experiment [5] can be described thus: GLP1 release stimulators, primary, NCI-H716, NPC library (AID 1117341;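 active means compound raises GLP1 secretion from the human gut endocrine cells, with no numeric limit stated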). Particulars: NCI-H716 cells, at 10 µM, stronger effect = higher value.
A short description of experiment [6]: HCT116 colon cancer cell growth inhibition, primary screen, CellTiter-Glo luminescence, NPC library (AID 1117342;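 active means compounds that lower survival of HCT116 colon cancer cells in the luminescence readout, no numeric limit stated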). As to conditions: at 20 µM (top of the series).
A short description of experiment [7]: reduced SW480 viability measured with CellTiter-Glo, NPC library, primary (AID 1117343;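 active means compounds that lower viability of the colon cancer cells in the luminescence readout, with no numeric limit stated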). As to conditions: CellTiter-Glo luminescence; at 20 µM (top of the series).
Experiment [8] in a line: NPC library primary testing for decreased DLD-1 cell viability via CellTiter-Glo (AID 1117346;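 active means compounds that lower survival of DLD-1 colon cancer cells in the luminescence readout, no cutoff given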). As to conditions: DLD-1 viability, CellTiter-Glo luminescence; at 20 µM (top of the series).
The target of experiment [9] is 6-phosphogluconate dehydrogenase, decarboxylating (Homo sapiens) (UniProt P52209). The experiment in a line: inhibition of human phosphogluconate dehydrogenase – biochemical, recombinant enzyme, NADPH absorbance, primary screen (AID 1159550;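 active means at least 20% inhibition of 6-phosphogluconate dehydrogenase activity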). Particulars: recombinant 6PGD, NADPH absorbance 341 nm; at 10 µM; stronger effect = higher value.
Experiment [10] addresses NAD(+) hydrolase SARM1 (Homo sapiens) (UniProt Q6SZW1). The experiment in a line: blocking NAD cleavage by SARM1 SAM-TIR – cell lysate, NAD-Glo luminescence (AID 1508614;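 active means compound whose remaining NAD level is above about 45 nM, limit read from the data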). As to conditions: SAM-TIR HEK293T lysate NADase, at 1 µM, stronger effect = higher value.
For experiment [11], the target named is Mitogen-activated protein kinase 7 (Homo sapiens) (UniProt Q13164). The experiment in a line: Gal4-ERK5 driven luciferase induction – cell-based, HTS, primary screen (AID 1508626;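 active means luciferase signal above three times the same-plate solvent-only control wells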;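 further: luciferase driven by Gal4-ERK5 fusion binding five Gal4 sites before minimal TATA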). Particulars: HeLa Gal4-ERK5 transactivation, 18 h, at 5 µM, stronger effect = higher value.
Experiment [12] can be described thus: yeast 75Q aggregation reduction – 75Q-TubU reporter (AID 1593). Particulars: Yeast 75Q polyglutamine aggregation reporter.
Experiment [13] is described as follows: blockers of cytochrome c efflux from mitochondria – biochemical, purified mitochondria (AID 1603).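 Further: mouse liver mitochondria challenged with calcium chloride; signal normalized to the plate average as 100%.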 Particulars: stronger effect = lower value.
The nature of experiment [14]: polyglutamine aggregate formation blockers (AID 1604). As to conditions: polyglutamine-induced protein aggregation inhibition assay; stronger effect = higher value; tested at 2.5 µM.
Experiment [15] can be described thus: P. berghei load reduction in hepatocytes – cell-based, HepG2, luciferase luminescence, HepG2 viability, primary screen (AID 624349; in the data active means parasite load remaining mostly below about 12%, no sharp cut-off; inactive means mostly above about 10%;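 further: 100% = mean of DMSO negative control wells on the same plate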). Particulars: P. berghei liver stage in HepG2, luciferase luminescence, concentration not given here; parasite load remaining: stronger effect = lower value; viability: measured here: HepG2 viability without parasites.
Experiment [16] is described as follows: EMT-state selective cytotoxicity in co-culture – imaging, PC-3E GFP, TEM4-18 mCherry, primary screen (AID 1345086;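 active means compounds killing one labelled cell type while sparing the other, by normalised counts and ratio limits, not self-fluorescent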;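 on all read-outs here: cells exposed to compound for 72 h before imaging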;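 on red/green cell ratio (normalised): normalised mesenchymal count divided by normalised epithelial count so high means epithelial killing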). Particulars: PC-3E GFP / TEM4-18 mCherry co-culture, imaging cell counts, at 1 µM; for red/green cell ratio (normalised): actives lie on both sides.
The test system of experiment [17] is Aerobactin synthetase IucA (Klebsiella pneumoniae hvKP1). The experiment in a line: IucA enzyme inhibition, primary screen, biochemical, Spectrum library (AID 1346200; call rule not given here;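 further: 100% = wells without compound and 0% = wells lacking enzyme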). Particulars: malachite green pyrophosphate, A620, at 8 µM, stronger effect = lower value.
Experiment [18] in a line: viability loss with induced miR-34 in A549 – imaging, A549 dox-inducible miR-34, nuclei and caspase counts, primary screen (AID 1347080;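 active means compounds whose cell count with miR-34 switched on is under 0.7 times the count with it off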). As to conditions: A549 miR-34 inducible, Hoechst nuclei count, 48 h.
Experiment [19] can be described thus: MELAS cybrid and Rieske KO viability enhancers – cell-based, MELAS cybrids, Rieske KO mouse fibroblasts, CellTiter-Glo, primary screen (AID 1508586;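 active means mean z-score across replicates of 1.96 or higher in either the MELAS or the Rieske mutant cell line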;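 further: z relative to plate mean and SD of compound and empty wells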). As to conditions: low glucose.
Setting [20] is: measured here: epithelial PC-3E GFP cell survival.
Setting [21] is: measured here: mesenchymal TEM4-18 mCherry cell survival.
Where [22] appears, read: measured here: relative caspase fold change +Dox/-Dox.
Setting [23] is: measured here: total cells with miR-34 induction, stronger effect = lower value.
The mark [24] stands for this setting: measured here: total cells without miR-34 induction.

6-phosphogluconate dehydrogenase, decarboxylating (Homo sapiens), sequence (P52209 whole entry, looked up): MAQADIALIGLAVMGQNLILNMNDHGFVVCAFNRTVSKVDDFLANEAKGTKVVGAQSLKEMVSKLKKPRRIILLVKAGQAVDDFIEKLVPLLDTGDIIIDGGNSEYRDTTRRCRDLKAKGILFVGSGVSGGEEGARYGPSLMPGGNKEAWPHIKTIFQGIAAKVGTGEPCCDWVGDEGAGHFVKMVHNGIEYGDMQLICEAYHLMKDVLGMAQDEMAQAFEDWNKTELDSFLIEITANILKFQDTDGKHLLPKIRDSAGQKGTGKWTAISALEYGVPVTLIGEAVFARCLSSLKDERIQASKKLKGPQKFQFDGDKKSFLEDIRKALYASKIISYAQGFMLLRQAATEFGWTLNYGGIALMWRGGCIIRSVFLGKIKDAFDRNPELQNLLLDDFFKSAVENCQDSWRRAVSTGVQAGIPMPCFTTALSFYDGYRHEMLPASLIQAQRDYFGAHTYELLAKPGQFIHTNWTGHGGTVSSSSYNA
NAD(+) hydrolase SARM1 (Homo sapiens), sequence (Q6SZW1 whole entry, looked up, the tested form may be a part): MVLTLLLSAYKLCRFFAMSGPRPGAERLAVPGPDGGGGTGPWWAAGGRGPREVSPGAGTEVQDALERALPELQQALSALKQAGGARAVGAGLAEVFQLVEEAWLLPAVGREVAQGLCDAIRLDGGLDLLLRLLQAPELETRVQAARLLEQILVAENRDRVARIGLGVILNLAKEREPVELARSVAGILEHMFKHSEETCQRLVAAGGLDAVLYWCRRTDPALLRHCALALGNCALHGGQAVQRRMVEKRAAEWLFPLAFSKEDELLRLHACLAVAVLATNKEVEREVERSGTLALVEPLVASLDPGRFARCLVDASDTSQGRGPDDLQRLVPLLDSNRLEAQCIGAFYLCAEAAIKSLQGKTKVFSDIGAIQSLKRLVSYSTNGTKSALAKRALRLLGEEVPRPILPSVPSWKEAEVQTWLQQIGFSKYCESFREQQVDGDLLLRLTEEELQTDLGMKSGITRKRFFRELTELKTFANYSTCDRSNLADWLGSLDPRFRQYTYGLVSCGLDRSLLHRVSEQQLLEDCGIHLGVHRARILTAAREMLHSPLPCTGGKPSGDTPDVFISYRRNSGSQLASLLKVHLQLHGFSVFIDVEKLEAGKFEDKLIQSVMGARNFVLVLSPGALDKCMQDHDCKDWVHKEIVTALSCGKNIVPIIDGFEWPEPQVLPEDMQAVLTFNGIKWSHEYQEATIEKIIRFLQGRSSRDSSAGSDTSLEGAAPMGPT
Mitogen-activated protein kinase 7 (Homo sapiens), sequence (Q13164 whole entry, looked up, the tested form may be a part): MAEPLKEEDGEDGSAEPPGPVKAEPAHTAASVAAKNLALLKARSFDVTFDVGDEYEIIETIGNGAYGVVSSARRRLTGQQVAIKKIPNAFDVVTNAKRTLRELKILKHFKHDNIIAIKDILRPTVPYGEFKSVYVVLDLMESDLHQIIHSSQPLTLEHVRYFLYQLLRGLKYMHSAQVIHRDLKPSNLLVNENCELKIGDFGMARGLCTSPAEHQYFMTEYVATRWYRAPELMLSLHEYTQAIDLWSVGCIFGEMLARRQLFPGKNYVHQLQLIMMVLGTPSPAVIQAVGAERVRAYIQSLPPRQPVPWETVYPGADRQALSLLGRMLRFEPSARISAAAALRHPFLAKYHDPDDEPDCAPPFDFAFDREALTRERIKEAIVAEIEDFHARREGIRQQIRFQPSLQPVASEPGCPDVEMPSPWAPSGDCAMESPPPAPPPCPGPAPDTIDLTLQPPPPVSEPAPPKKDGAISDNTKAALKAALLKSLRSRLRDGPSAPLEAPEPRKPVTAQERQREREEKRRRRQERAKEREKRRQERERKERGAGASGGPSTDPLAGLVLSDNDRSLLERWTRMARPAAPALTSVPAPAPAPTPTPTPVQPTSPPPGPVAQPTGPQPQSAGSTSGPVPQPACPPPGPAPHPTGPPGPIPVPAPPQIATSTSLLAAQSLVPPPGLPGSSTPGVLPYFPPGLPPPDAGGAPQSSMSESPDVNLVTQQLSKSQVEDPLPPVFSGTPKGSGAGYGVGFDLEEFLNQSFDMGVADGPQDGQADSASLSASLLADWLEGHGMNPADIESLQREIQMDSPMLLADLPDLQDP

As to `C[C@H]1O[C@@H](O[C@H]2[C@@H](O)C[C@H](O[C@H]3[C@@H](O)C[C@H](O[C@H]4CC[C@@]5(C)[C@H](CC[C@@H]6[C@@H]5CC[C@]5(C)[C@@H](C7=CC(=O)OC7)CC[C@]65O)C4)O[C@@H]3C)O[C@@H]2C)C[C@H](O)[C@@H]1O`, the nuclear beta-catenin stimulation is 1.3% (inactive) in experiment [1] (at 10 µM) and 1.9% in experiment [1] (stimulation, at 2 µM). Also, the insulin secretion stimulation in experiment [2] is 0.25% (inactive). In addition, the viability decrease in experiment [3] was 84.5% (active). Also, the tube area decrease in experiment [4] was 112% (active). In experiment [5], the GLP1 secretion stimulation was 11.6% (inactive). In [6], the inhibition of viability was 61.8% (active). For the same molecule, the figures for the viability decrease (inhibition) in experiment [7] and in experiment [8] were 75.8% (active) and 84.5% (active), respectively. Moreover, in [9], the inhibition was -0.54% (inactive). Moreover, the remaining NAD in [10] is 10 nM (inactive). Also, the luciferase signal in experiment [11] was 24 AU (inactive).
As to `Cc1cc(O)ccc1Cl`, the score in experiment [12] was found to be 0.98. Moreover, in [13], the cytochrome c release ratio worked out at 1.22. In [14], the inhibition of aggregation came out at 88%. Also, the parasite load remaining in experiment [15] is 125% (inactive) and 54.1% (inactive). Also, the viability in [15] was 73.3% and 86.2%. The nuclear beta-catenin stimulation in experiment [1] (at 10 µM) was 0.9% (inactive); in experiment [1] (stimulation, at 2 µM), 1.9%. In addition, the insulin secretion stimulation in experiment [2] is 0.3% (inactive). Moreover, the viability decrease in [3] is -17% (inactive). In experiment [4], the tube area decrease is 1.5% (inactive). Also, the GLP1 secretion stimulation in experiment [5] is 0.3% (inactive). For the same molecule, the inhibition of viability in [6] was 3.83% (inactive). The viability decrease (inhibition) in [7] was 26.8% (inactive); in experiment [8], -3.4% (inactive). Also, the inhibition in [9] was 3.62% (inactive). Further, in experiment [16], the red/green cell ratio (normalised) is 1.21 (inactive). Besides, the normalised cell number in [16] (setting [20]) was determined as 1.13; in experiment [16] (setting [21]), 1.36. For the same molecule, in experiment [17], the activity remaining is 115% (inactive). For the same molecule, the fold change in experiment [18] (stronger effect = lower value) was 0.943 (inactive) and 0.921 (inactive); in [18] (setting [22]), 0.551 and 0.785. Also, the cell count is 8310 and 10900 in [18] (setting [23]); 8820 and 11800 in experiment [18] (setting [24]). Besides, the z-score in experiment [19] (MELAS cybrid survival, CellTiter-Glo 48 h, stronger effect = higher value) was -0.196 (inactive); in experiment [19] (Rieske KO mouse fibroblast survival, CellTiter-Glo 72 h) it was -0.163. In experiment [10], the remaining NAD is 10 nM (inactive). For the same molecule, in experiment [11], the luciferase signal is 32 AU (inactive).
On to `CC(=O)[O][Hg][c]1ccccc1`, for which, in [12], the score is -0.45. The cytochrome c release ratio in experiment [13] was determined as 1.06. For the same molecule, the inhibition of aggregation in experiment [14] is -25.5%. Further, the parasite load remaining in experiment [15] is 3.54% (inactive) and -0.265% (inactive). Further, the viability in [15] is 23.1% and 0.225%. Moreover, the nuclear beta-catenin stimulation in [1] (at 10 µM) was 14.5% (inactive); in experiment [1] (stimulation, at 2 µM), 13.2%. In addition, the insulin secretion stimulation in [2] is 15.9% (inactive). Further, in experiment [3], the viability decrease is 103% (active). Also, in [4], the tube area decrease was 110% (active). The GLP1 secretion stimulation in experiment [5] was 49.8% (active). For the same molecule, in [6], the inhibition of viability is 103% (active). Also, the figures for the viability decrease (inhibition) in [7] and in experiment [8] were 144% (active) and 105% (active), respectively. Also, the inhibition in [9] is -9.01% (inactive). Also, the activity remaining in experiment [17] was -6.18% (active). The fold change is 0.775 (inactive) in experiment [18] (stronger effect = lower value) and 1.65 in experiment [18] (setting [22]). In addition, the cell count in experiment [18] (setting [23]) came to 334; in experiment [18] (setting [24]), 432. Further, the remaining NAD in experiment [10] was 63 nM (active). In addition, the luciferase signal in experiment [11] was 32 AU (inactive).
For `COP(=S)(OC)Oc1ccc(SC)c(C)c1`, the nuclear beta-catenin stimulation in experiment [1] (at 10 µM) is 1.4% (inactive); in [1] (stimulation, at 2 µM), 1.3%. In addition, the insulin secretion stimulation in experiment [2] was -2.2% (inactive). The viability decrease in [3] is 16.1% (inactive). In addition, in [4], the tube area decrease is 13.4% (inactive). Also, in [5], the GLP1 secretion stimulation is -0.1% (inactive). Also, in experiment [6], the inhibition of viability was -20.4% (inactive). In addition, the viability decrease (inhibition) is 89.6% (active) in experiment [7] and 8.15% (inactive) in experiment [8]. The inhibition in experiment [9] is 9.75% (inactive). For the same molecule, the red/green cell ratio (normalised) in [16] is 0.97 (inactive). Also, the normalised cell number was determined as 1.03 in experiment [16] (setting [20]) and 1 in experiment [16] (setting [21]). Also, in experiment [17], the activity remaining was 92.7% (inactive). Also, the fold change in experiment [18] (stronger effect = lower value) was 0.917 (inactive); in experiment [18] (setting [22]), 0.928. The cell count in experiment [18] (setting [23]) was 9260; in experiment [18] (setting [24]) it was 10100.
